About 79,000 compounds went through this panel and 15% of them were active in at least one assay; those are over-represented in the sample as a whole. Activity calls are given as the source filed them. No stated cut-off is given here; in the data, active means growth inhibition above about 70%; inactive means the rest.
How the values were obtained:
[1] = NCI Yeast Anticancer Drug Screen. Data for the mec2-1 strain (AID 157); details: S. cerevisiae mec2-1 strain, stronger effect = higher value
Method in brief: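 Mutant yeast (mec2-1) grown with compound; growth inhibition relative to vehicle control reported.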

[2] = NCI Yeast Anticancer Drug Screen. Data for the rad14 strain (AID 159);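 further: 0% = growth of vehicle-treated control cultures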; details: S. cerevisiae rad14 strain growth inhibition, stronger effect = higher value
Method in brief: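 Growth inhibition vs vehicle controls; genetically altered yeast strain (DNA damage repair defect) treated with test compounds.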

[3] = NCI Yeast Anticancer Drug Screen. Data for the sgs1 mgt1 strain (AID 161);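 further: 0% = growth of cultures given vehicle only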; details: S. cerevisiae sgs1 mgt1 strain, stronger effect = higher value
Method in brief: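 This yeast growth screen uses a strain with defined DNA-repair lesions; compound-treated growth is compared with vehicle-treated growth.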

[4] = NCI Yeast Anticancer Drug Screen. Data for the cln2 rad14 strain (AID 165);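 further: 0% = growth equal to vehicle treated cultures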; details: S. cerevisiae cln2 rad14 strain, stronger effect = higher value
Method in brief: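 Readout is yeast growth inhibition versus vehicle-treated controls, using a strain with cln2 and rad14 alterations exposed to compound.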

[5] = NCI Yeast Anticancer Drug Screen. Data for the bub3 strain (AID 167); details: S. cerevisiae bub3 mutant strain, stronger effect = higher value
Method in brief: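 Readout: yeast growth inhibition, expressed relative to vehicle-only wells. The test organism is a mutant strain from a panel with lesions in DNA repair or checkpoint genes.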

[6] = NCI Yeast Anticancer Drug Screen. Data for the wt2 strain (AID 169);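 further: 0% = growth of vehicle-treated yeast cultures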; details: S. cerevisiae wt2 strain growth inhibition, stronger effect = higher value
Method in brief: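 Against vehicle-treated controls, the growth of yeast exposed to each compound was compared, and the inhibition was recorded.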

[7] = NCI Yeast Anticancer Drug Screen. Data for the mlh1 strain (AID 171);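 further: 0% = growth of vehicle-treated control cultures of the same strain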; details: S. cerevisiae mlh1 strain growth inhibition, stronger effect = higher value
Method in brief: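 Measured: yeast growth. Reference: vehicle-treated controls. Organism: strain with a defined alteration affecting DNA damage repair or cell cycle control, treated with compound.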

[8] = NCI Yeast Anticancer Drug Screen. Data for the sgs1 strain (AID 173);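 further: 0% = growth of vehicle-only control cultures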; details: S. cerevisiae sgs1 mutant, stronger effect = higher value
Method in brief: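 Each compound was added to cultures of the altered yeast strain. Growth was recorded, and inhibition was derived by comparison with vehicle controls.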

[9] = NCI Yeast Anticancer Drug Screen. Data for the mlh1 rad18 strain (AID 175); details: S. cerevisiae mlh1 rad18 strain growth inhibition, stronger effect = higher value
Method in brief: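 Genetically defined yeast (DNA repair-deficient) exposed to compounds; growth inhibition determined relative to vehicle.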

[10] = NCI Yeast Anticancer Drug Screen. Data for the rad52 strain (AID 147);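 further: 0% = growth of vehicle-treated control cultures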; details: S. cerevisiae rad52 mutant growth inhibition, stronger effect = higher value
Method in brief: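 The repair-mutant yeast strain was incubated with compounds, then growth was read and inhibition derived relative to vehicle.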

[11] = NCI Yeast Anticancer Drug Screen. Data for the wt1 strain (AID 149);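 further: 0% = growth of vehicle-treated wt1 cultures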; details: S. cerevisiae wt1 strain (SPY 50644) growth inhibition, stronger effect = higher value
Method in brief: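 Growth inhibition read against vehicle controls after compound exposure of the wt1 yeast strain.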

[12] = NCI Yeast Anticancer Drug Screen. Data for the rad50EPP+ strain (AID 151);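 further: 0% = growth of vehicle-treated control cultures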; details: S. cerevisiae rad50 mutant strain, stronger effect = higher value
Method in brief: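 Vehicle-normalised growth inhibition; rad50EPP+ yeast strain, altered in DNA damage repair, compound-treated.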

[13] = NCI Yeast Anticancer Drug Screen. Data for the mgt1 strain (AID 153); details: S. cerevisiae mgt1 mutant growth inhibition, stronger effect = higher value
Method in brief: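 Vehicle-normalized growth inhibition is determined in mgt1 yeast, a strain selected for a defined alteration in DNA repair or cell cycle control.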

[14] = NCI Yeast Anticancer Drug Screen. Data for the rad50 strain (AID 155);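 further: 0% = growth of vehicle-only cultures of the same strain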; details: S. cerevisiae rad50 strain growth inhibition, stronger effect = higher value
Method in brief: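 Readout: growth inhibition relative to vehicle-treated cultures. Compound exposure was carried out in a genetically defined yeast strain deficient in DNA damage repair.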

[15] = NCI Yeast Anticancer Drug Screen. Data for the CLN2oe strain (AID 163);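 further: 0% = growth of vehicle-only control cultures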; details: S. cerevisiae CLN2oe strain, stronger effect = higher value
Method in brief: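 Compounds are applied to yeast harbouring a defined cell-cycle control change; reduced growth compared with vehicle-treated controls gives the value.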

[16] = NCI Yeast Anticancer Drug Screen. Data for the rad18 strain (AID 177); details: S. cerevisiae rad18 mutant growth inhibition, stronger effect = higher value
Method in brief: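 Vehicle-treated cultures served as the baseline for scoring compound-induced growth inhibition in DNA-repair-mutant yeast.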

[17] = at 5.0 µM (retest, dose inferred, filed as 0.5)
[18] = at 50.0 µM (retest, dose inferred, filed as 5.0)

Measured: growth inhibition

O=C1C=CC(=O)N1c1ccc(N2C(=O)C=CC2=O)cc1
active: [1]; at 11.0 µM 100% | [1]; at 33.0 µM 100% | [1]; [18] 82% | [1]; at 50.0 µM 94.4% | [1]; at 100.0 µM 99% | [2]; at 3.7 µM 101% | [2]; at 11.0 µM 100% | [2]; at 33.0 µM 100% | [2]; at 100.0 µM 99% | [3]; [18] 100% | [3]; at 50.0 µM 93.5% | [4]; [18] 100% | [4]; at 50.0 µM 92.3% | [5]; at 3.7 µM 96% | [5]; at 11.0 µM 100% | [5]; at 33.0 µM 100% | [5]; [18] 99% | [5]; at 50.0 µM 92.8% | [5]; at 100.0 µM 99% | [6]; at 3.7 µM 91% | [6]; at 11.0 µM 99% | [6]; at 33.0 µM 100% | [6]; at 100.0 µM 98% | [7]; at 3.7 µM 99% | [7]; at 11.0 µM 100% | [7]; at 33.0 µM 100% | [7]; at 100.0 µM 99% | [8]; at 3.7 µM 99% | [8]; at 11.0 µM 99% | [8]; at 33.0 µM 100% | [8]; at 100.0 µM 99% | [9]; [18] 75% | [9]; at 50.0 µM 92.5%
inactive: [1]; [17] 39% | [2]; at 1.2 µM 17% | [3]; [17] -16% | [4]; [17] 47% | [5]; at 1.2 µM 48% | [5]; [17] 19% | [6]; at 1.2 µM 9% | [7]; at 1.2 µM 49% | [8]; at 1.2 µM 41% | [9]; [17] 37%

CCCCOC(=O)CSSCC(=O)OCCCC
active: [10]; at 33.0 µM 83% | [10]; at 100.0 µM 97% | [11]; at 33.0 µM 81% | [11]; at 100.0 µM 97% | [12]; at 33.0 µM 89% | [12]; at 100.0 µM 97% | [13]; at 33.0 µM 83% | [13]; at 100.0 µM 99% | [14]; at 33.0 µM 76% | [14]; [18] 99% | [14]; at 50.0 µM 91% | [14]; at 100.0 µM 97% | [1]; at 33.0 µM 80% | [1]; [18] 99% | [1]; at 50.0 µM 91.9% | [1]; at 100.0 µM 98% | [2]; at 33.0 µM 71% | [2]; at 100.0 µM 97% | [3]; [18] 99% | [15]; at 100.0 µM 98% | [4]; [18] 99% | [5]; at 33.0 µM 88% | [5]; [18] 98% | [5]; at 100.0 µM 99% | [6]; at 33.0 µM 70% | [6]; at 100.0 µM 98% | [7]; at 33.0 µM 74% | [7]; at 100.0 µM 98% | [8]; at 33.0 µM 70% | [8]; at 100.0 µM 96% | [9]; [18] 99% | [9]; at 50.0 µM 90.2% | [16]; at 33.0 µM 84% | [16]; at 100.0 µM 98%
inactive: [10]; at 1.2 µM -20% | [10]; at 3.7 µM -9% | [10]; at 11.0 µM 28% | [11]; at 1.2 µM -7% | [11]; at 3.7 µM -2% | [11]; at 11.0 µM 13% | [12]; at 1.2 µM -17% | [12]; at 3.7 µM -5% | [12]; at 11.0 µM 45% | [13]; at 1.2 µM 16% | [13]; at 3.7 µM 10% | [13]; at 11.0 µM 45% | [14]; at 1.2 µM -11% | [14]; at 3.7 µM 2% | [14]; [17] 44% | [14]; at 11.0 µM 17% | [1]; at 1.2 µM -38% | [1]; at 3.7 µM -10% | [1]; [17] 48% | [1]; at 11.0 µM 7% | [2]; at 1.2 µM -11% | [2]; at 3.7 µM -13% | [2]; at 11.0 µM -3% | [3]; [17] 9% | [15]; at 1.2 µM 8% | [15]; at 3.7 µM 4% | [15]; at 11.0 µM 8% | [15]; at 33.0 µM 61% | [4]; [17] 32% | [5]; at 1.2 µM 14% | [5]; at 3.7 µM 14% | [5]; [17] 56% | [5]; at 11.0 µM 53% | [6]; at 1.2 µM -15% | [6]; at 3.7 µM -1% | [6]; at 11.0 µM 8% | [7]; at 1.2 µM -26% | [7]; at 3.7 µM 7% | [7]; at 11.0 µM 37% | [8]; at 1.2 µM -30% | [8]; at 3.7 µM -8% | [8]; at 11.0 µM 18% | [9]; [17] 40% | [16]; at 1.2 µM -2% | [16]; at 3.7 µM 15% | [16]; at 11.0 µM 40%

NNC(=S)Nc1cccc(Cl)c1
active: [10]; at 100.0 µM 79% | [11]; at 100.0 µM 86% | [13]; at 100.0 µM 97% | [14]; at 50.0 µM 76% | [14]; at 100.0 µM 92% | [1]; at 50.0 µM 78.6% | [1]; at 100.0 µM 91% | [2]; at 100.0 µM 95% | [3]; [18] 97% | [15]; at 100.0 µM 71% | [4]; [18] 96% | [5]; [18] 95% | [5]; at 100.0 µM 90% | [6]; at 100.0 µM 87% | [8]; at 100.0 µM 89% | [9]; at 50.0 µM 75.1% | [16]; at 100.0 µM 88%
inactive: [10]; at 1.2 µM -16% | [10]; at 3.7 µM -26% | [10]; at 11.0 µM -16% | [10]; at 33.0 µM 6% | [11]; at 1.2 µM -8% | [11]; at 3.7 µM -8% | [11]; at 11.0 µM -14% | [11]; at 33.0 µM 14% | [12]; at 1.2 µM -29% | [12]; at 3.7 µM -28% | [12]; at 11.0 µM -31% | [12]; at 33.0 µM -55% | [12]; at 100.0 µM -47% | [13]; at 1.2 µM -18% | [13]; at 3.7 µM -19% | [13]; at 11.0 µM 20% | [13]; at 33.0 µM 68% | [14]; at 1.2 µM -33% | [14]; at 3.7 µM -36% | [14]; [17] 58% | [14]; at 11.0 µM -20% | [14]; at 33.0 µM 27% | [14]; [18] 58% | [1]; at 1.2 µM -54% | [1]; at 3.7 µM -41% | [1]; [17] 63% | [1]; at 11.0 µM -40% | [1]; at 33.0 µM -5% | [1]; [18] 58% | [2]; at 1.2 µM -27% | [2]; at 3.7 µM -25% | [2]; at 11.0 µM -28% | [2]; at 33.0 µM 26% | [3]; [17] 9% | [15]; at 1.2 µM 0% | [15]; at 3.7 µM 15% | [15]; at 11.0 µM -3% | [15]; at 33.0 µM 3% | [4]; [17] 66% | [5]; at 1.2 µM -12% | [5]; at 3.7 µM -9% | [5]; [17] 31% | [5]; at 11.0 µM -9% | [5]; at 33.0 µM 35% | [6]; at 1.2 µM -27% | [6]; at 3.7 µM -23% | [6]; at 11.0 µM -25% | [6]; at 33.0 µM 8% | [8]; at 1.2 µM -18% | [8]; at 3.7 µM -22% | [8]; at 11.0 µM -8% | [8]; at 33.0 µM 32% | [9]; [17] 40% | [9]; [18] 54% | [16]; at 1.2 µM -17% | [16]; at 3.7 µM -11% | [16]; at 11.0 µM -6% | [16]; at 33.0 µM 24%

Source: PubChem BioAssay (NCI)
